Ba CapD inh – CapD enzyme inhibition. purified CapD enzyme, fluorescence intensity read-out; stronger effect = lower value. z-score (test concentration not listed). 140,000 compounds, 0.23% hits; in the data active = z-score mostly below about -2.9, no sharp cut-off; inactive = mostly above about -1.9
Numbers without * were called inactive. This is one part of a sample in which hits are shown more often than they occur.

SMILES	Ba CapD inh
CC(C)(C)C1(C)OC(=O)C(=Cc2ccccc2Cl)C(=O)O1 (centres undefined)	-0.36
COc1ccc(C2c3sc(=O)[nH]c3SC3C(=O)N(c4ccccc4)C(=O)C32)cc1 (centres undefined)	1
COc1ccc(C2CC(c3cccs3)=NN2C(=O)CSc2nnc(CNC(=O)c3cccc(OC)c3)n2C)cc1 (centres undefined)	16
Cc1ccc(C)n1-c1cccc(N)c1	0.07
Oc1ccc(Br)c2cccnc12	-0.04
CSc1ncc(Cl)c(C(=O)Oc2ccccc2F)n1	-1.4
CCCN1C(=O)c2ccccc2C(C(=O)O)C1c1ccc(OC)cc1 (centres undefined)	0.45
CC(=O)Oc1ccc(C(O)(C(F)(F)F)C(F)(F)F)cc1	0.16
NC(=O)c1c(NC(=O)c2cccc(Br)c2)sc2c1CCC2	-0.27
CCOC(=O)c1sc(Nc2ccccc2)c(-c2nc3ccccc3[nH]2)c1N	-0.23
O=C(CN1CCN(c2ncc(C(F)(F)F)cc2Cl)CC1)N1CC(O)CO1 (centres undefined)	-0.52
O=c1c2ccc(N/N=C/c3c4ccccc4cc4ccccc34)c3cccc(c32)c2nc3ccccc3n12	-0.14
COc1cc(CNc2ccccc2SC)ccc1O	7
CN(C)/C=C/C(=O)c1cc(-c2ccccc2)no1	-3.7
CN=C(Nc1ccc(Cl)cc1)c1cccnc1	-0.42
CC1(C)CC(=O)C(C(NC(=O)c2ccncc2)(C(F)(F)F)C(F)(F)F)=C(NCc2ccco2)C1	0.97
CCOc1cc2c(cc1OCC)C1C(C(=O)N3CCCCC3)c3ccccc3C(=O)N1CC2 (centres undefined)	-5.9*
CCCC1=NN(c2ccccc2)C(=O)/C1=C/c1ccc2c(c1)OCO2	-0.4
O=C1CC(=O)c2ccc3c4c(ccc1c24)C(=O)CC3=O	-5.1*
CCN1C(=O)c2ccc(C(=O)Nc3ccc(C(=O)O)cc3)cc2C1=O	-0.21
CN(C)c1ccc(/C=C2/SC(=S)N(CCCCC(C(=O)O)N3C(=O)/C(=C\c4ccc(N(C)C)cc4)SC3=S)C2=O)cc1 (centres undefined)	-0.56
C=CCN1C(=O)NC(=O)/C(=C/C=C/c2ccccc2)C1=O	-0.42
OC1(c2ccc(Cl)cc2)CCN(Cc2cn[nH]c2-c2ccccc2)CC1	-2.3*
CC1=NN(c2ccc(C(=O)NCc3ccc(N(C)C)cc3)cc2)C(=O)C1	-1.1
COc1ccc(/C=C/C(=O)C2(O)CCCCC2)cc1OC	-4.5*
SMILES	Ba CapD inh
COc1ccc(-c2[nH]ncc2CN2CCC(O)(c3ccc(Cl)cc3)CC2)cc1	-0.2
COc1cccc(/C=C2/CCC/C(=C\c3cccc(OC)c3OC)C2=O)c1OC	0.33
COC(=O)C1C(=O)C2=C(CC1C)Nc1ccccc1NC2c1c[nH]c2ccccc12 (centres undefined)	-2.5
CCOC(=O)c1[nH]c(=O)[nH]c1COC(=O)CNC(=O)c1ccccc1	-6.1*
O=C(O)c1ccc(C(=O)O)c2c(-c3ccc4c(=O)n5c6ccccc6nc5c5ccc(C(=O)O)c3c45)ccc(C(=O)O)c12	-8.4*
COc1ccc(CN2CCCCCC2)cc1	0.38
O=C(O)c1cc(N2C(=O)C3C4c5ccccc5C(c5ccccc54)C3C2=O)ccc1N1CCOCC1 (centres undefined)	-0.07
CSCCC(C(=O)O)N1C(=O)/C(=C/c2ccc(O)cc2)SC1=S (centres undefined)	-4*
Cc1ccc(NC2OC(CO)C(O)C2O)cc1C (centres undefined)	0.56
O=C1OC(c2ccccc2)=N/C1=C\C=C\c1ccccc1	-0.44
O=C(Cn1nc(Cc2cccnc2)c2ccccc2c1=O)NCCc1ccc(Cl)cc1	-1.2
CCN(CC)c1ccc(C(=O)NNC(=O)NCCNc2ccc([N+](=O)[O-])cn2)cc1	9.9
O=C1OC/C(=C(/O)c2ccccc2)C1=O	-3.1
COc1cc(CNc2ccc(C)cc2)ccc1O	0.26
CN(C)/C=C/C=C1\N=C(c2ccccc2)OC1=O	-7*
CCOC(=O)c1[nH]c(=O)[nH]c1CN(Cc1ccco1)Cc1[nH]c(=O)[nH]c1C(=O)OCC	0.43
CCOc1ccc(C=C(C#N)C#N)cc1	-0.18
O=C(/C=C/c1ccc(Cl)cc1)C1(O)CCCCC1	-1.5
CCn1cc(S(=O)(=O)Nc2cc(C(C)(C)C)on2)cn1	1.1
CCOC(=O)c1csc(-c2csc(C)n2)n1	-0.4
N#Cc1cc(C#N)c(SCC(=O)N2c3ccccc3Sc3ccccc32)nc1N	0.65
OCC1OC(Nc2ccccn2)C(O)C(O)C1O (centres undefined)	-0.04
Cc1ccc(/C=C2\S/C(=N\n3cnnc3)N(c3ccccc3)C2=O)cc1	-0.97
CC(C)c1nc2ccc(Cl)cc2c2c1C(=O)N(NC(=O)c1ccnc(Cl)c1)C2=O	1.5
Cc1ccc(C)c(Nc2nc3nonc3nc2N2CCCCC2)c1	0.06
SMILES	Ba CapD inh
COc1ccc(OC)c(C2=NCC(=O)Nc3c2oc2ccc(Cl)cc32)c1	-0.78
O=C(c1ccc(Cl)cc1)N1CCCc2ccccc21	-0.33
CC12CCC(/C(=C/c3ccccc3)C1=O)C2(C)C (centres undefined)	-0.54
Cc1[nH]c2ccccc2c1/C=N/n1cnc2sc3c(c2c1=O)CCCC3	5.6
CCN(CCOC(=O)N1CCN(c2cc(C(F)(F)F)ccn2)CC1)c1ccc(N=Nc2ccc([N+](=O)[O-])cc2)cc1	11
NC(=O)c1oc2ccccc2c1NC(=O)c1cccs1	0.76
Cc1ccc(C)n1-c1sccc1C(=O)O	-11*
CCCN1C/C(=C\c2ccc(N(C)C)cc2)C(=O)/C(=C/c2ccc(N(C)C)cc2)C1	0.15
COc1cc2[nH]c(=S)n(C3CC3)c(=O)c2cc1OC	0.08
CN(C)/C=C/C(=O)c1ccco1	-4.4*
COc1ccccc1/C=C1/SC(=S)NC1=O	-0.59
O=C(/C=C/c1ccccc1)C1(O)CCCCC1	-0.89
O=C1OC/C(=C(\O)c2ccc(Cl)cc2)C1=O	-5.4*
O=C(N/N=C/c1ccccn1)c1ccc([N+](=O)[O-])o1	-4.3*
O=C(O)c1cccc(-c2ccc(/C=C3/SC(=O)N(c4ccccc4)C3=O)o2)c1	18
COc1ccc(C2/C(=C(\O)c3ccccc3)C(=O)C(=O)N2CCN2CCOCC2)cc1 (centres undefined)	-0.94
Cc1cc(N)nn1C(=O)CSc1nc(NCC2CCCO2)c2ccccc2n1 (centres undefined)	0.47
O=C1NCC(O)=C1/C=N/Nc1ccccc1	-4.4*
Cn1cccc1/C=C1\SC(=S)NC1=O	-4.3*
Cc1ccc(N2C(=O)NC(=O)/C(=C\c3cc(C)n(-c4cc(C(=O)O)cc(C(=O)O)c4)c3C)C2=O)cc1	-1.1
COC(=O)C1C(=O)C2=C(CC1C)Nc1ccccc1NC2c1ccccc1C (centres undefined)	-4*
Cc1ccc(/C(N)=N/OC(=O)Oc2ccccc2)cc1	-0.01
CCOc1ccc(N2C(=O)C(C)SC23C(=O)N(CN2CCN(c4ccccc4)CC2)c2ccccc23)cc1 (centres undefined)	0.35
N=C1S/C(=C\c2ccco2)C(=O)N1c1ccc(Oc2ccccc2)cc1	-0.19
CCC(C)N(C(=O)c1c(F)c(F)c(F)c(F)c1F)C(C)CC (centres undefined)	-0.11
CN(C)/C=C/C=C1C(=O)CCCC1=O	-0.57
Cc1ccc(NS(=O)(=O)c2cc(S(=O)(=O)Nc3ccc(C)cc3)c3cccc4c3c2NC4=O)cc1	-0.18
Cc1csc(N)c1-c1nc2ccccc2s1	2.9

High-throughput results as filed in PubChem BioAssay.
